# Test results as given in PubChem BioAssay.
# The source made the active and inactive calls. Unless noted, no rule for the calls is given here.
# Tests used:
# [1] = HepG2 liver cancer cell viability effects, profiling panel, resazurin fluorescence, 24 h, PK04 Diversity Set (AID 1172); conditions: higher = more signal
# [2] = basal S. cerevisiae growth modulation, no modifier, primary screen, OD600, strain BY4716, 24 h, basal condition (AID 1173); conditions: OD600, 24 h, higher = more signal, called active from +8 up or from −8 down
# [3] = MM1S myeloma cell viability, profiling panel, resazurin fluorescence, basal, 24 h, PK04 Diversity Set (AID 1174); conditions: higher = more signal, called active from +8 up or from −8 down;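 also: MM1S multiple myeloma cell line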
# [4] = target: Dihydroorotate dehydrogenase (quinone), mitochondrial (Plasmodium falciparum (isolate 3D7)) (UniProt Q08210); assay: PfDHODH enzyme inhibitors, primary screen, biochemical, C-terminal His tag, absorbance 600 nm (AID 1175); conditions: DCIP absorbance 600 nm, higher = more signal, called active from +8 up or from −8 down;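 also: recombinant parasite enzyme with a five histidine tag at its C terminus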
# [5] = P. aeruginosa biofilm formation inhibitors, primary screen, strain PAO1, LB-PBS medium, absorbance 600 nm (AID 1176); conditions: P. aeruginosa PAO1 growth/biofilm, A600, 12 h; higher = more signal
# [6] = S. cerevisiae RM11-1a growth modifiers, primary screen, strain RM11-1a, OD600, basal, 24 h (AID 1177); conditions: OD600, 24 h, higher = more signal, called active from +8 up or from −8 down;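 also: cultures grown under basal conditions with no added stressor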
# [7] = E. coli acrAB mutant growth effects, primary screen, E. coli filamentation inducers, strain DRC39, OD650, 24 h (AID 1178); conditions: higher = more signal, called active from +8 up or from −8 down;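 also: growth measured as culture turbidity by optical density at 650 nm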
# [8] = E. coli acrAB mutant growth effects, primary screen, E. coli filamentation inducers, strain DRC39, OD650, 48 h (AID 1179);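 also: screen aims at cell division blockers that make cells filament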; conditions: E. coli DRC39 delta-acrAB growth, higher = more signal, called active from +8 up or from −8 down
# [9] = RPMI8226 myeloma cell viability, profiling panel, resazurin fluorescence, basal, 24 h, PK04 Diversity Set (AID 1180); conditions: higher = more signal;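 also: RPMI8826 multiple myeloma cell line at 5000 cells per well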
# [10] = target: E3 ubiquitin-protein ligase XIAP (Homo sapiens) (UniProt P98170); assay: XIAP binders, primary screen, biophysical, small-molecule microarray, fluorescence 635 nm (AID 1181); conditions: small-molecule microarray binding, higher = more signal;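 also: score merges 667 nm emission and signal to noise over triplicate slides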
# [11] = tested on: XIP peptide (Xip251-270) binding; assay: small-molecule binders of XIP peptide, primary screen, biochemical, small-molecule microarray, fluorescence 635/667 nm, 0.1 µg/mL protein (AID 1182); conditions: fluorescent protein binding, 635 nm, higher = more signal, called active from +8 up or from −8 down
# XIP peptide (Xip251-270) = assay: small-molecule binders of XIP peptide, primary screen, biochemical, small-molecule microarray, fluorescence 635/667 nm, 0.5 µg/mL protein (AID 1183); conditions: small-molecule microarray binding, fluorescence 635 nm; higher = more signal
# [12] = Plasmodium falciparum growth inhibition, primary screen, strain 3D7, DAPI fluorescence, 100 nL (AID 1184);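 also: parasites grown inside human red blood cells in medium with human serum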; conditions: P. falciparum 3D7 growth, 3 d, higher = more signal
# [13] = target: Homeobox protein Hox-A13 (Mus musculus) (UniProt Q62424); assay: inhibitors of HoxA13-DNA binding, primary screen, biochemical, fluorescence polarization, labeled oligonucleotide (AID 1185); conditions: 15 min, higher = more signal, called active from +8 up or from −8 down
# [14] = inhibitors of hydroxyurea-induced Chk1 phosphorylation, primary screen, imaging, HeLa, phospho-Chk1 antibody, percent positive cells (AID 1186); conditions: hydroxyurea-induced phospho-Chk1 immunofluorescence imaging, higher = more signal
# [15] = inhibitors of hydroxyurea-induced Chk1 phosphorylation, primary screen, imaging, HeLa, phospho-Chk1 nuclear intensity (AID 1187); conditions: hydroxyurea-induced phospho-Chk1 immunofluorescence imaging, higher = more signal
# Sequence of E3 ubiquitin-protein ligase XIAP (Homo sapiens) (P98170 whole entry, looked up): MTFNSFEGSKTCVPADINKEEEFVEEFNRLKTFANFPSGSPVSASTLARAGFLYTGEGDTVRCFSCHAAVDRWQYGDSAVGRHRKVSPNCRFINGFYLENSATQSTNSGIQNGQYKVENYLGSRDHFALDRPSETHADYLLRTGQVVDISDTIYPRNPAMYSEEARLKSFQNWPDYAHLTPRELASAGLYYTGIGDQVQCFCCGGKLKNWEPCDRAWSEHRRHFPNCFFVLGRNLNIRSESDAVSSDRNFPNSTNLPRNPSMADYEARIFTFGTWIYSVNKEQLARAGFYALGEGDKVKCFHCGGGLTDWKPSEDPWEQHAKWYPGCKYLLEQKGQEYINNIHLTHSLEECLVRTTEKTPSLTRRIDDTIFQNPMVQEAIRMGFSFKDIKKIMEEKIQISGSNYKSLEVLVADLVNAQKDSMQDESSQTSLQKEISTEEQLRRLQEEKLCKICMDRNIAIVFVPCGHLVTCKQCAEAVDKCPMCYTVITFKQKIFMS
# Sequence of Homeobox protein Hox-A13 (Mus musculus) (Q62424 whole entry, looked up): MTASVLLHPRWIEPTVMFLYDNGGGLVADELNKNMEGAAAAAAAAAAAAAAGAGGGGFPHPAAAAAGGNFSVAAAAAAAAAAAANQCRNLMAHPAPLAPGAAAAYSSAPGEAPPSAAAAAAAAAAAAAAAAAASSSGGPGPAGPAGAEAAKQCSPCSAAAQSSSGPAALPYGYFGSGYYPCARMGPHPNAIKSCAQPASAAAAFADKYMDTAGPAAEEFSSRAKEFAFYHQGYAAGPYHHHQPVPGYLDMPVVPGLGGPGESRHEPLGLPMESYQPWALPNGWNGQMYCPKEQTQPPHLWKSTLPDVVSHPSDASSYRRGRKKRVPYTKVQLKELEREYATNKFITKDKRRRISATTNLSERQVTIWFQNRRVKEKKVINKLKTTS
# Sequence of Dihydroorotate dehydrogenase (quinone), mitochondrial (Plasmodium falciparum (isolate 3D7)) (Q08210 whole entry, looked up): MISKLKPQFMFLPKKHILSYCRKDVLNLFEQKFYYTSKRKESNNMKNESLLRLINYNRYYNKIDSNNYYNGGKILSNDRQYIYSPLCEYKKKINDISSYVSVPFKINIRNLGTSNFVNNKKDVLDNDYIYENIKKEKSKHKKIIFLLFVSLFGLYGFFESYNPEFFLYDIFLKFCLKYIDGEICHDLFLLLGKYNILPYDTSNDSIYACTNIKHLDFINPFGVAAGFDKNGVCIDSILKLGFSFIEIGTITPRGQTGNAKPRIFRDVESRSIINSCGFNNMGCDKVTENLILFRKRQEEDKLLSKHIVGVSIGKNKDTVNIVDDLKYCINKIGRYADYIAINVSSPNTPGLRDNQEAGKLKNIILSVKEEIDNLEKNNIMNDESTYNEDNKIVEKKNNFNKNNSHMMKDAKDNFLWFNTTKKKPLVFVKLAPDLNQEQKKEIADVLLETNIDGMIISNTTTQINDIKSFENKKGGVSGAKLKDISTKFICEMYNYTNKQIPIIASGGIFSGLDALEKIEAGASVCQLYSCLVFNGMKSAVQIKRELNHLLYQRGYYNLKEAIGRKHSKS
SMILES,z-score [1],z-score [2],z-score [3],composite z-score [4],z-score [5],z-score [6],z-score [7],z-score [8],z-score [9],composite z-score [10],composite z-score [11],composite z-score (XIP peptide (Xip251-270)),z-score [12],z-score [13],z-score [14],z-score [15]
CCCNC(=O)[C@@]1(C)c2ccccc2C(=O)N(c2ccc(C)cn2)[C@H]1c1ccc(CO)cc1,-0.112,-0.397 (inactive),0.268 (inactive),-0.281 (inactive),0.484 (inactive),-0.306 (inactive),-0.398 (inactive),-0.586 (inactive),-0.388,-0.127,0.635 (inactive),0.386,1.01,-1.63 (inactive),0.0068 (inactive),-0.172 (inactive)
COc1cc(OC)c(C(O)C2C=CC3C(=O)N(Cc4ccccc4)C(=O)C3N2n2cnnc2)cc1Br (centres undefined),-0.797,-8.67 (active),-0.982 (inactive),-0.552 (inactive),-0.169 (inactive),-3.92 (inactive),-0.514 (inactive),-0.905 (inactive),-1.21,0.197,0.236 (inactive),0.0481,-0.976,0.767 (inactive),0.0176 (inactive),0.301 (inactive)
C#CCN([C@@H](Cc1ccccc1)C(=O)OC)[C@@H](/C=C/C1CC1)[C@H](O)Cc1ccccc1,0.454,-0.0746 (inactive),1.4 (inactive),-0.371 (inactive),-0.189 (inactive),0.0421 (inactive),-0.622 (inactive),0.03 (inactive),0.659,-0.175,-0.0272 (inactive),-0.194,-1.12,-6.42 (inactive),-0.121 (inactive),0.134 (inactive)
C=C(/C(=C/C[C@H](OC(=O)c1ccncc1)c1ccc(CO)o1)c1cnc2ccccc2c1)C(C)C,-0.0499,-1.2 (inactive),-0.0537 (inactive),-7.44 (inactive),1.16 (inactive),0.481 (inactive),0.586 (inactive),0.0868 (inactive),0.601,-0.0749,0.276 (inactive),0.647,-0.137,-5.42 (inactive),-0.282 (inactive),-0.39 (inactive)
